The nature of test [1]: StAR promoter reporter inhibitors, counter-screen for LRH-1 inverse agonist project, cell-based, luminescence, high throughput (AID 651611; in the data active = inhibition above about 28%). The note with it: StAR promoter luciferase reporter counterscreen, at 3.6 µM, stronger effect = higher value. A general note: A counterscreen serves to expose hits that act by an unwanted route or on another target.
For test [2], the target named is Nuclear receptor subfamily 5 group A member 2 (Homo sapiens) (UniProt O00482). In words: NR5A2 activity suppression in reporter cells – cell-based, luminescence, confirmation (AID 651613; in the data active = inhibition above about 42%;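 also: HEK293T cells co-transfected with LRH-1 and StAR promoter luciferase reporter; 0% = vehicle wells and 100% = parental cells lacking receptor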). The note with it: cell-based LRH-1 luciferase reporter, inverse agonism; at 3.6 µM; stronger effect = higher value.
Test [3] addresses Steroidogenic factor 1 (Homo sapiens) (UniProt Q13285). Briefly: inverse agonism at SF1 nuclear receptor – cell-based, luminescence, high throughput, counter-screen for LRH-1 inverse agonist project (AID 651614; in the data active = inhibition above about 44%;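 also: cells cotransfected with StAR promoter reporter and SF1 expression vector; 0% = vehicle on cells with receptor and 100% = vehicle on cells lacking receptor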). The note with it: cell-based SF1 luciferase reporter, at 3.6 µM, stronger effect = higher value.
Test [4] in a line: compounds suppressing VP16-driven luciferase signal – cell-based, luminescence, high throughput, counter-screen for LRH-1 inverse agonist project (AID 651615; in the data active = inhibition above about 33%). Conditions: Gal4-VP16 luciferase reporter cells, at 3.6 µM, stronger effect = higher value.
Test [5] is described as follows: VP16-driven transactivation reporter suppression – cell-based, luminescence, HEK293, counter-screen for COUP-TFII antagonist project (AID 687007; in the data active = inhibition above about 13%). Conditions: HEK293 Gal4-VP16 luciferase reporter, at 8.5 µM, stronger effect = higher value.
In test [6] the target is COUP transcription factor 2 (Homo sapiens) (UniProt P24468). In words: retest of COUP-TFII reporter suppressors – cell-based, luciferase reporter, HEK293, triplicate, confirmation (AID 687008;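 active = mean inhibition over three repeats above a set limit taken from the earlier primary screen, cut at about 38% in these data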;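 also: 100% = cells given the luciferase reporter alone without the COUP-TF2 vector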). The note with it: HEK293 NGFI-A luciferase reporter, luminescence; at 8.5 µM; stronger effect = higher value. A general note: In a reporter assay the amount or activity of a reporter protein is the signal.

In test [7] the test system is transactivating tegument protein VP16 (Human herpesvirus 1). In words: compounds suppressing VP16-driven luciferase signal – cell-based, luminescence, single concentration, counter-screen for SRC2 inhibitor project (AID 652007). The note with it: cell-based VP16 transactivation luciferase reporter, at 8.9 µM, stronger effect = higher value.
Test [8] has as its target Nuclear receptor coactivator 2 (Homo sapiens) (UniProt Q15596). In words: inhibition of GAL4-SRC2 driven luciferase expression – cell-based, luminescence, HEK293, triplicate, confirmation (AID 652008;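 active = mean inhibition above 46.5%, the solvent-only control mean plus 3 SD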;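 also: 0% = DMSO-treated cells and 100% = Gossypol at 36 µM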). Conditions: HEK293 GAL4-SRC2 luciferase reporter, at 8.9 µM, stronger effect = higher value.

We go through 30 compounds from PubChem BioAssay.

Each structure is given as a SMILES string. Unmarked numbers belong to inactive results. This is one part of the list. Active and inactive are the calls of the source. Rule as the data show it, unless noted: active = inhibition above about 36%; inactive = the rest.

Chain of Nuclear receptor coactivator 2 (Homo sapiens) (Q15596 whole entry, looked up, the tested form may be a part): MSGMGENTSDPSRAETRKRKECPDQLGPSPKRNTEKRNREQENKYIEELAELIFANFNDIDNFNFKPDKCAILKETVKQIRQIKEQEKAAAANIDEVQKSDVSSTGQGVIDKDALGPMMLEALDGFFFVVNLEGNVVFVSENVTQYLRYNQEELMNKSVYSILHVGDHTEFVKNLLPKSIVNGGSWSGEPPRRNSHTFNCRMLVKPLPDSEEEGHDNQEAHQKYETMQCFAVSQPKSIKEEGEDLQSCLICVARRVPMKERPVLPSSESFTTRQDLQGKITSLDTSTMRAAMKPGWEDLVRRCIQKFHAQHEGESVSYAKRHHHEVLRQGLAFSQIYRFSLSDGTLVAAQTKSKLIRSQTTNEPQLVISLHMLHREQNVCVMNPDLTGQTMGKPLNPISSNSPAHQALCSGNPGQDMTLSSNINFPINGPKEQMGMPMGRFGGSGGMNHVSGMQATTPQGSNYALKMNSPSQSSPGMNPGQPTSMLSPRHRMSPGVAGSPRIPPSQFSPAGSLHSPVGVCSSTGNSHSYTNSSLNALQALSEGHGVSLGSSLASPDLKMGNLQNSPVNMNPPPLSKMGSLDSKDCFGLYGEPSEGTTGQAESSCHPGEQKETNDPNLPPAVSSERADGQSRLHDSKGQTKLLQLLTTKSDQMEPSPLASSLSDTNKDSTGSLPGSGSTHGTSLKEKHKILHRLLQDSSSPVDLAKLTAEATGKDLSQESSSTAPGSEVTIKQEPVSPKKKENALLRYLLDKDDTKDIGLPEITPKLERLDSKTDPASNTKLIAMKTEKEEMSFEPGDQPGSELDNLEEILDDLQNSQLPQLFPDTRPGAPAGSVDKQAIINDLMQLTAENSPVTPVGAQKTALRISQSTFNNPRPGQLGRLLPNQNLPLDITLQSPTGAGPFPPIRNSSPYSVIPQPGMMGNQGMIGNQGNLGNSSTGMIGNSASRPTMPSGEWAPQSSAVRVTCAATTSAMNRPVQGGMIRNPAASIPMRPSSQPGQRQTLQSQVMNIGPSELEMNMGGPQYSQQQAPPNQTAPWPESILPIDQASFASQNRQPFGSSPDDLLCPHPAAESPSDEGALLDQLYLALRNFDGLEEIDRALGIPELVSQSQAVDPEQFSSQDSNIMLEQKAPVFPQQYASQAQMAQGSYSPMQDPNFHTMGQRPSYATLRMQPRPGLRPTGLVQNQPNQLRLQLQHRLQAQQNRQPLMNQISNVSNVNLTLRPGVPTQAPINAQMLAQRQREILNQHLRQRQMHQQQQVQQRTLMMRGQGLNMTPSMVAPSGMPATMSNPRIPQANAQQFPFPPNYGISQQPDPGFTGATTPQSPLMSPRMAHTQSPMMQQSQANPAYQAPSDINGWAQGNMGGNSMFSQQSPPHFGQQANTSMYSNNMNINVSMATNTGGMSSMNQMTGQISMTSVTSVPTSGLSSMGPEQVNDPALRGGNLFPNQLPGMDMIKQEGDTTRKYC
Chain of Nuclear receptor subfamily 5 group A member 2 (Homo sapiens) (O00482 whole entry, looked up): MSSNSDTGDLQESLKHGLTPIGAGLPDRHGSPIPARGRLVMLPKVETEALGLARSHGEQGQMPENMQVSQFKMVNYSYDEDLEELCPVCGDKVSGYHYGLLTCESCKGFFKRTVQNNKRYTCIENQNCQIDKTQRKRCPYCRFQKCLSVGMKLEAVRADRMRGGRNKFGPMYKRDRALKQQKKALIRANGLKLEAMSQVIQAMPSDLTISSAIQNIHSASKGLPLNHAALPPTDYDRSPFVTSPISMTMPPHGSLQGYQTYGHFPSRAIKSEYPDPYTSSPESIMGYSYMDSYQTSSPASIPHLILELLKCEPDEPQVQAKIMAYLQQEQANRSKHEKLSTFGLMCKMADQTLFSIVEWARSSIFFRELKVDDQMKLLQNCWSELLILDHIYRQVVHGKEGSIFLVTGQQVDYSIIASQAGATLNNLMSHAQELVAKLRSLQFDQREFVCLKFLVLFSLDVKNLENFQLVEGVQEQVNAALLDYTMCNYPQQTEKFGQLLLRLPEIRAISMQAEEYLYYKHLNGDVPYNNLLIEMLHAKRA
Chain of Steroidogenic factor 1 (Homo sapiens) (Q13285 whole entry, looked up, the tested form may be a part): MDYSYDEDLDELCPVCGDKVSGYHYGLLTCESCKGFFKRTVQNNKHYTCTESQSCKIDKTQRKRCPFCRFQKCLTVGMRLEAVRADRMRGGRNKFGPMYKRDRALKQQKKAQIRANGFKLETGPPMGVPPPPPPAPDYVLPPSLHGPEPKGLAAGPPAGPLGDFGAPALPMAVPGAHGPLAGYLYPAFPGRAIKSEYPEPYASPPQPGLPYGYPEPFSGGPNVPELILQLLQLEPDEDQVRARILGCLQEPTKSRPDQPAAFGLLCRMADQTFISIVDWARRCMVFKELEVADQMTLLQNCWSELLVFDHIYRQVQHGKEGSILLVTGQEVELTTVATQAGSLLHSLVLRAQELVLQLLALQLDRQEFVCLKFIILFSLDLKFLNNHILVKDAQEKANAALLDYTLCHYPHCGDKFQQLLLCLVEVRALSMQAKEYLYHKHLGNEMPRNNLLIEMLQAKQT
Chain of COUP transcription factor 2 (Homo sapiens) (P24468 whole entry, looked up): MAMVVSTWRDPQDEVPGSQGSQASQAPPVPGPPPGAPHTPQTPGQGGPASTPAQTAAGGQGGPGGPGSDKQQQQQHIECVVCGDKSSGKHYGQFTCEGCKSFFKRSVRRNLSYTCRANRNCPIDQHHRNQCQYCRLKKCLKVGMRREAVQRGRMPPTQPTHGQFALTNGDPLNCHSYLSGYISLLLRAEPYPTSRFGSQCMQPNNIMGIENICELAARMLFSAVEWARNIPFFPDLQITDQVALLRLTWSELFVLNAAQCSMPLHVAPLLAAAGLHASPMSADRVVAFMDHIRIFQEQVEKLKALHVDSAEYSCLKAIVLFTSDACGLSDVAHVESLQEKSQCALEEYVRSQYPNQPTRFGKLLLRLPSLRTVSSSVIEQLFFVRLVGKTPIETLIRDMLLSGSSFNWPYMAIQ

On to `O=C(NCc1ccco1)c1nn(-c2ccccc2)c(=O)c2ccccc12`, for which the inhibition in test [1] was 19.6%; in test [2], 57% (active); in test [3], 53.4% (active); in test [4], -14.1%.
As for `C#CCN(C[C@@H]1[C@@H](OC(=O)NCC2CCCCC2)[C@@H](OC(=O)NCC2CCCCC2)Cn2c(=O)ccc(=O)n21)S(=O)(=O)c1ccc(C)cc1`, the inhibition in test [1] was 38.3% (active); in test [2], 62.4% (active); in test [3] it was 74.5% (active); in test [4] it was 70.8% (active).
On the same counts, the results for `O=C(Nc1cc(C(F)(F)F)cc(C(F)(F)F)c1)O[C@@H]1c2ccccc2[C@@H]2Cc3csc[n+]3[C@H]12` are 15.6%, 60% (active), 58.4% (active) and 4.96%.
In the case of `CCOc1cc(/C=C2/C(=N)N3OC(C)=CC3=NC2=O)ccc1OCCOc1ccccc1`, the inhibition in test [1] was 5.5%; in test [2], 46% (active); in test [3], 32.2%; in test [4], -12.2%.
As for `O=C(Nc1ccc(Br)cn1)C1CCN(S(=O)(=O)c2cccs2)CC1`, the inhibition in test [5] was 13.1% (active); in test [6], 48.2% (active).
On the same counts, the results for `CCc1cc(-c2nnn(CCC3COCCO3)c2CC)ccc1-c1cn(Cc2ccc3ccccc3c2)nn1` (stereo not drawn) are -21.8% and 42% (active).
For the compound `O=c1oc2ccc(C#CC3(O)CCCCC3)cc2cc1-n1cc(-c2ccccn2)nn1`, the inhibition in test [7] is -8.43%; in test [8] it was -3.27%.
On the same counts, the results for `O=C(COc1ccc([N+](=O)[O-])cc1)Nc1ccc(C(=O)NCc2cccnc2)cc1` are -13.3% and 27.8%.
On the same counts, the results for `CN(/C(=N\S(=O)(=O)c1ccccc1)c1ccccc1)c1ccc(O)cc1` are -3.87% and -40.4%.
As to `O=C1C=CC2C3C(=O)N(c4ccccc4)C(=O)C3C1N2Cc1ccccc1` (stereo not drawn), the values for the inhibition in test [7] and in test [8] were 30.5% and 65.9% (active), respectively.
Consider `CN1CCN(/N=C/c2ccc(N(c3ccccc3)c3ccccc3)cc2)CC1`, for which the figures for the inhibition in test [7] and in test [8] were 2.36% and 27.4%, respectively.
On to `Cc1cc(C)c(C)c(N=Nc2nc3ccccc3n2C)c1C`, for which the inhibition in test [7] is -75.3%; in test [8], 49.7% (active).
For the compound `CCn1nc(C)cc1-c1nnc(Sc2ncc([N+](=O)[O-])s2)n1C`, the inhibition in test [7] was 85.2% (active); in test [8], 93.9% (active).
On to `O=c1ccn(Cc2ccc(F)cc2)c2ccnc(C(F)(F)F)c12`, for which the inhibition in test [7] was 14.8%; in test [8] it was 16.6%.
In the case of `Cc1ccc(NC(=O)COC(=O)C2=NN(c3ccccc3)C(=O)CC2)c(Br)c1`, the inhibition in test [7] is -16.2%; in test [8], -37.9%.
On the same counts, the results for `CCN(CC)Cc1nc2c(c(=O)[nH]1)C(CC)(CC)Cc1ccccc1-2` are -14.9% and 6.86%.
On the same counts, the results for `Nc1ccc(C(=O)N2CCN(S(=O)(=O)c3ccc4c(c3)OCCO4)CC2)cc1[N+](=O)[O-]` are 2.71% and 40.5%.
On to `O=C(c1ccc(S(=O)(=O)NCc2ccco2)cc1)N1CCN(Cc2ccc3c(c2)OCO3)CC1`, for which the results for the inhibition in test [7] and in test [8] were -2.59% and 3.12%, respectively.
On the same counts, the results for `CCN(CC)S(=O)(=O)c1ccc(NC(=O)Nc2cccc(C(F)(F)F)c2)cc1` are -13.1% and 14%.
On the same counts, the results for `CCOc1ccc(-c2cc(CCCC(=O)Nc3cc(OC)ccc3OC)no2)cc1` are 47.9% (active) and 79.5% (active).
`O=C(O)CCCc1nc(-c2ccc(Cl)cc2)no1`: the inhibition in test [7] is 20.7%; in test [8], 30%.
On to `CN1/C(=C\C=C2/SC(=S)NC2=O)C(C)(C)c2ccccc21`, for which the inhibition in test [7] was 8.01%; in test [8], 15.6%.
On the same counts, the results for `Cc1cc(C)cc(C(=O)NC(=S)Nc2ccc(-c3cc4ccccc4oc3=O)cc2)c1` are -8.51% and 46.7% (active).
On to `CC(=O)CC[C@@H]1CC[C@]2(CCCN(S(C)(=O)=O)C2)O1`, for which the inhibition is -18.6% in test [7] and -4.54% in test [8].
Turning to `Cn1nc(C(C)(C)C)cc1C(=O)N1CCCCC1c1cc(C(=O)Nc2ccccc2Cl)no1` (stereo not drawn), the results for the inhibition in test [7] and in test [8] were 7.65% and 13.2%, respectively.
On the same counts, the results for `COc1ccc(CC(=O)NNC(=O)c2ccc(Br)o2)cc1` are -9.53% and -27.1%.
For the compound `Cc1cccc(NC(=S)NNc2ncc(C(F)(F)F)cc2Cl)c1`, the inhibition was 24.3% in test [7] and 11.6% in test [8].
Regarding `CCCCSc1nc(C)cc(SCC(=O)N/N=C/c2cccc(OC)c2O)n1`, the inhibition in test [7] is -16.2%; in test [8], 22.5%.
With `CCCN1C(=O)C2C(C(=O)Nc3cccc(OC)c3)C3C=CC2(O3)C1C(=O)NC1CCCCC1` (stereo not drawn), the inhibition is -13.7% in test [7] and -16.6% in test [8].
On the same counts, the results for `O=C(O)c1ccc(Oc2ccc(S(=O)(=O)c3ccc(C(=O)O)c(C(=O)O)c3)cc2)cc1` are -6.88% and -6.84%.

By inhibition is commonly meant the relative decrease from the control value, in per cent.
